Compound activity from PubChem.
Only some compounds are listed: those with a hit (about 11% of all), similar ones and a draw of the others.
OTUD3 inh: human OTUD3 deubiquitinase inhibition | Q5T2D3 | purified OTUD3, Ub-rhodamine fluorescence, 2 h | inhibition, % at 25 µM | hit rate 0.7% among 47,000
USP28 inh: inhibitors of human USP28 deubiquitinase; Q96RU2; purified USP28, Ub-rhodamine cleavage fluorescence, 30 min; inhibition, % at 25 µM; hit rate 3% among 47,000; AID 1645857
Target sequence (Q96RU2 whole entry, looked up): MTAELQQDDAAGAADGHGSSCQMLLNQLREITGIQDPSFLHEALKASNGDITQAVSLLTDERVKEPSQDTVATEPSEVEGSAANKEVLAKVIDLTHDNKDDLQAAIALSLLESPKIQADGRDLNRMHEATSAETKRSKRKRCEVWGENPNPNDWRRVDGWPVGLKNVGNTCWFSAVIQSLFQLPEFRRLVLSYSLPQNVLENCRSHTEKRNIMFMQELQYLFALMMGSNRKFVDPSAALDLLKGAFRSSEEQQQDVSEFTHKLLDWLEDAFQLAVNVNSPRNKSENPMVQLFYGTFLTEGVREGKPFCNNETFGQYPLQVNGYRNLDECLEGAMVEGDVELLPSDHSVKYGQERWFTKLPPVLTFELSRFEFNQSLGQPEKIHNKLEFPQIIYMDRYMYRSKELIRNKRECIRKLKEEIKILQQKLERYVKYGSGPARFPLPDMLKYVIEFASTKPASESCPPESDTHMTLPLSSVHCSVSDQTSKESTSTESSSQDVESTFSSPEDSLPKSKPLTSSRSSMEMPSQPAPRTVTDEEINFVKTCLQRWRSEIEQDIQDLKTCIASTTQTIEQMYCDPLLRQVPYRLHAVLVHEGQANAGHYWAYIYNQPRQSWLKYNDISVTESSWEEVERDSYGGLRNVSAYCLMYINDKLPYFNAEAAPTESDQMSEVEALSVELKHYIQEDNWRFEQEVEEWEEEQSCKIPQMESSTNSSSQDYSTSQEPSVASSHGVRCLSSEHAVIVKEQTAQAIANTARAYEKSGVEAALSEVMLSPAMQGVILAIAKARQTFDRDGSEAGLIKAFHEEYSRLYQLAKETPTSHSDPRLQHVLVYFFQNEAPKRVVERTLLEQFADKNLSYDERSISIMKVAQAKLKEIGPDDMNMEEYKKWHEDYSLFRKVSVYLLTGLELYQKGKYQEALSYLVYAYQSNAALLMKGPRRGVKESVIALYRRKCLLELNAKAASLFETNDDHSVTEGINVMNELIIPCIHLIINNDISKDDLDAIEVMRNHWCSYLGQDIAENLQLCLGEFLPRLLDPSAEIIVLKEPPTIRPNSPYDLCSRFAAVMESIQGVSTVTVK
USP17 block: inhibitors of human USP17 deubiquitinase. hit rate 6.5% among 47,000. AID 1645855. inhibition, % at 50 µM. A8MUK1. purified USP17, Ub-rhodamine cleavage fluorescence, 3 h
USP30 block: blocks human USP30 ubiquitin-rhodamine cleavage; Q70CQ3; purified USP30, Ub-rhodamine cleavage fluorescence; inhibition, % at 25 µM; hit rate 5.3% among 47,000; AID 1645860
Numbers stand for hits; – = inactive. Rule as the data show it: active = inhibition above about 30%; inactive = the rest.

SMILES	OTUD3 inh	USP28 inh	USP17 block	USP30 block
CN1[C@@H]2Cc3ccccc3[C@H]1C[C@@H](NC(=O)c1cccnc1)C2	–	–	–	–
COc1ccc(OC)c(-c2c(C#N)c(C)nc3c2N2CCC3CC2)c1	33	94	49	43
CN(C)Cc1c[nH]c2c(OCc3ccccc3)cccc12	–	45	–	35
O=c1c2ccccc2nc(/C=C/c2ccco2)n1-c1ccccc1Cl	–	–	–	–
CCc1noc(-c2ccc(OCC(=O)N3CCN(Cc4ccccc4)CC3)cc2)n1	–	–	–	–
Cc1cc(C)nc(-n2nc(C)c3c2NC(=O)CSC3c2ccc(F)cc2F)n1 (configuration not stated)	–	–	45.3	77.2
CC(=O)c1ccc(NC(=O)C(C)N2CC=C(c3ccccc3)CC2)cc1 (configuration not stated)	–	–	–	–
COc1ccc(C2SCC(=O)Nc3c2c(=O)[nH]n3C2CCCCC2)cc1 (configuration not stated)	–	–	68	–
O=C(c1ccc(Cl)cc1)N1CCCN(c2nc3ccc(Cl)cc3s2)CC1	–	–	–	–
O=C(c1ccc2c(c1)OCO2)N1CC(C(=O)N2CCC3(CC2)OCCO3)C1	–	–	–	–
Cc1nc(NCC2CC2)nc2c1COCC21CCN(CC2CC2)C1 (configuration not stated)	–	–	–	–
C=C/C(C)=C/[C@H](C)C(=O)C[C@H](O)CC1CC(=O)NC(=O)C1	–	–	–	–
CN1C[C@@H]2C[C@H](NC(=O)c3ccncc3)CN2Cc2ccccc21	–	–	–	–
COc1c(Cl)ccc2c(=O)c3c(oc12)C1=C2[C@@H](OCO1)[C@@H](OC)c1cc4c(c(O)c1[C@@]2(O)[C@H]3O)C(=O)N(C)[C@H](OC)[C@@H]4O	32	43	–	60
CN1CC[C@@H]2[C@H]1CCCCN2C(=O)COc1ccc(F)cc1	–	–	–	–
CN1C(=O)[C@@]23C[C@]4([C@@]56C[C@]78SS[C@](CO)(C(=O)N7[C@@H]5Nc5ccccc56)N(C)C8=O)c5ccccc5N[C@@H]4N2C(=O)[C@]1(CO)SS3	–	–	–	67.9
Cc1ccc(CN2CC[C@@H]3[C@@H](CO[C@H]3CNc3ncccn3)C2)s1	–	–	–	–
COC(=O)[C@]1(O)O[C@@]2(C(=O)OC)c3c(oc4cc(C)cc(O)c4c3=O)[C@H]3c4c(oc5cc(C)cc(O)c5c4=O)C[C@H]1[C@H]32	32	–	53	–
COc1cc2c(c3oc4cccc(O)c4c(=O)c13)C1C=COC1O2 (configuration not stated)	–	50.2	53.7	–
Cn1c(=O)c2ncnnc2n(C)c1=O	90	96	95	83
CO[C@H]1/C=C/C=C\C=C\C[C@H](OC(=O)[C@@H](C)NC(=O)C2CCCCC2)[C@H](C)[C@@H](O)/C(C)=C\CCc2cc(O)cc(c2O)NC(=O)C1	–	–	33.0	–
COc1ccc(CNC(=O)c2cn(C)c3ncccc23)cc1	–	–	–	–
O=C(NCC(F)(F)F)C1=NOC2(CCNCC2)C1	–	–	–	–
O=C1CO[C@H]2CN(Cc3ccncc3)C[C@H]2N1Cc1ccccn1	–	–	–	–
C/C=C1/CN2CC[C@]34C(=C(C(=O)OC)[C@H]1C[C@H]23)Nc1c(O)cccc14	–	–	37.3	–
SMILES	OTUD3 inh	USP28 inh	USP17 block	USP30 block
Cc1ccc(C2SCC(=O)Nc3c2c(=O)[nH]n3C2CCCCC2)cc1 (configuration not stated)	–	–	–	–
O=C(Nc1nccs1)c1cccn(Cc2ccc(Cl)c(Cl)c2)c1=O	–	–	31.1	–
Cn1cc(CN2CCC3(CC2)C(=O)N(CC2CC2)c2ccccc23)cn1	–	–	–	–
CCC(CC)n1[nH]c(=O)c2c1NC(=O)CSC2c1ccc2c(c1)OCO2 (configuration not stated)	–	–	65	–
COc1c(Cl)ccc2c(=O)c3c(O)c4c5c(c3oc12)OCO[C@H]5[C@@H](OC)c1cc2c(c(O)c1-4)C(=O)N(C)[C@H](OC)[C@@H]2O	–	49	–	64
CN(C[C@H]1CN2CC[C@H]1C[C@@H]2CNC(=O)Nc1cccc(F)c1)c1ccccc1	–	–	–	40
